Results on 40 compounds are retold here after the supplement of paper PMC7380943.
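Further: compound given one day ahead of doxycycline, which switches on I-SceI endonuclease to cut the chromosomally integrated reporter and create DSBs.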

This experiment deals with CLZ3 (HCA2 human fibroblast dual HR-NHEJ reporter). Nature of the experiment: NHEJ repair efficiency (GFP+ cells) relative to control (log10 fold); higher = more non-homologous end joining. The conditions noted are these: 5 µM; doxycycline 0.5 ug/mL.
In the case of `C[C@@H]1O[C@@H](O[C@@H]2[C@@H](O)[C@H](OCCc3ccc(O)c(O)c3)O[C@H](COC(=O)/C=C/c3ccc(O)c(O)c3)[C@H]2O)[C@H](O)[C@H](O)[C@H]1O` [Isoacteoside], the “NHEJ repair efficiency (log10)” value was -0.112.

As for `O=C(O)C1=C[C@@H](O)[C@@H](O)[C@H](O)C1` [Shikimic Acid], the “NHEJ repair efficiency (log10)” value turned out to be 0.128. With `COc1ccc(-c2cc(=O)c3c(O)cc(O)c(-c4cc(-c5cc(=O)c6c(O)cc(OC)cc6o5)ccc4OC)c3o2)cc1` [Sciadopitysin], the “NHEJ repair efficiency (log10)” value came out at 0.0652. `COc1ccc([C@@H]2CC(=O)c3c(O)cc(O[C@@H]4O[C@H](CO)[C@@H](O)[C@H](O)[C@H]4O[C@@H]4O[C@@H](C)[C@H](O)[C@@H](O)[C@H]4O)cc3O2)cc1O` [Neohesperidin]: the “NHEJ repair efficiency (log10)” value was -0.0783. As to `Nc1ncnc2c1ncn2[C@@H]1O[C@H](CO)[C@@H](O)[C@H]1O` [Adenosine], the “NHEJ repair efficiency (log10)” value is -0.0785.

As to `Cc1cc(O)cc(O[C@@H]2O[C@H](CO)[C@@H](O)[C@H](O)[C@H]2O)c1` [Orcinol Glucoside], the “NHEJ repair efficiency (log10)” value came to 0.0229.

For `OC[C@H]1NC[C@H](O)[C@@H](O)[C@@H]1O` [1-Deoxynojirimycin], the “NHEJ repair efficiency (log10)” value is 0.0355. For `COc1ccc(C=O)c(O)c1` [4-Methoxysalicylaldehyde], the “NHEJ repair efficiency (log10)” value came out at 0.00827. Take `O=C1c2cccc(O)c2C(=O)c2c(O)cccc21` [1,8-Dihydroxyanthraquinone]: the “NHEJ repair efficiency (log10)” value is -0.286. In the case of `Cc1ccc(C(C)C)c(O)c1` [Thymol], the “NHEJ repair efficiency (log10)” value came to 0.108. For the compound `C[C@@H]1O[C@@H](O[C@H]2[C@H](O[C@H]3CC[C@@]4(C)[C@@H](CC[C@]5(C)[C@@H]4CC=C4[C@@H]6CC(C)(C)CC[C@]6(C(=O)O)CC[C@]45C)[C@]3(C)CO)OC[C@H](O)[C@@H]2O)[C@H](O)[C@H](O)[C@H]1O` [α-Hederin], the “NHEJ repair efficiency (log10)” value was -0.0243. Turning to `COc1ccc2c(c1OC)CN(C)CCc1cc3c(cc1C(=O)C2)OCO3` [Allocryptopine], the “NHEJ repair efficiency (log10)” value came to 0.0337. For `CC=C1[C@H](O[C@@H]2O[C@H](CO)[C@@H](O)[C@H](O)[C@H]2O)OC=C(C(=O)OC)[C@H]1CC(=O)OC[C@H]1O[C@@H](OCCc2ccc(O)cc2)[C@H](O)[C@@H](O)[C@@H]1O` (stereo in doubt) [Specnuezhenide] the value was 0.00632; for `COc1cc(OC)c2ccc(=O)oc2c1` [5,7-Dimethoxycoumarin], 0.0653.

Turning to `C[C@H](CCC(=O)NCCS(=O)(=O)O)[C@H]1CC[C@H]2[C@@H]3C[C@H](O)[C@@H]4C[C@H](O)CC[C@]4(C)[C@H]3CC[C@]12C` [Taurohyodeoxycholic Acid], the “NHEJ repair efficiency (log10)” value stood at 0.0397. `CC1(C)CC[C@]2(C(=O)O)CCC3=C([C@@H](CCl)C[C@@H]4[C@@]5(C)C[C@H](O)[C@H](O)[C@@](C)(C(=O)O)[C@@H]5CC[C@@]34C)[C@@H]2C1` [Senegenin]: the “NHEJ repair efficiency (log10)” value is -0.0514. For `Cc1ccc(C(C)C)cc1O` [Carvacrol] the value was -0.132.

Take `O=C(O)C(O)Cc1ccc(O)c(O)c1` (stereo not given) [Sodium Danshensu]: the “NHEJ repair efficiency (log10)” value is -0.0204.

As for `O=C1O[C@H]2[C@@H]3OC(=O)c4cc(O)c(O)c(O)c4-c4c(cc(O)c(O)c4O)C(=O)OC[C@H]2O[C@@H](OC(=O)c2cc(O)c(O)c(O)c2)[C@@H]3OC(=O)c2cc(O)c(O)c3c2[C@@H]2C1=CC(=O)[C@](O)(O3)C2(O)O` [Geraniin], the “NHEJ repair efficiency (log10)” value was -0.0851. In the case of `COC(=O)C1=CO[C@@H](O[C@@H]2O[C@H](CO[C@@H]3O[C@H](CO)[C@@H](O)[C@H](O)[C@H]3O)[C@@H](O)[C@H](O)[C@H]2O)[C@@H]2C(CO)=CC[C@H]12` [Genipin 1-Gentiobioside], the “NHEJ repair efficiency (log10)” value is 0.0417. Take `CC1(C)CC[C@]2(C(=O)O)CC[C@]3(C)C(=CC[C@@H]4[C@@]5(C)CC[C@H](O)[C@@](C)(CO)[C@@H]5CC[C@]43C)[C@@H]2C1` [Hederagenin]: the “NHEJ repair efficiency (log10)” value is -0.021. Consider `COc1ccc(-c2cc(=O)c3c(O)c(OC)c(O)cc3o2)cc1` [Pectolinarigenin], for which the “NHEJ repair efficiency (log10)” value is -0.0149. For `CC(C)=C1CC[C@@H](C)CC1=O` [Pulegone] the value was 0.114. For `COc1c2ccoc2cc2oc(=O)ccc12` [Bergapten], the “NHEJ repair efficiency (log10)” value is -0.153. Turning to `C[C@H](CCC(=O)O)[C@H]1CC[C@H]2[C@@H]3[C@H](O)C[C@@H]4C[C@H](O)CC[C@]4(C)[C@H]3CC[C@]12C` [Chenodeoxycholic Acid], the “NHEJ repair efficiency (log10)” value was -0.124. As for `CCOC(=O)/C=C/c1ccc(O)c(O)c1` [Ethyl Caffeate], the “NHEJ repair efficiency (log10)” value was 0.0562.

`COc1cc(/C=C/C(=O)O)ccc1O` [Ferulaic Acid]: the “NHEJ repair efficiency (log10)” value is -0.0555. With `OC[C@H]1O[C@@H](Oc2cc(O)cc(/C=C/c3ccc(O[C@@H]4O[C@H](CO)[C@@H](O)[C@H](O)[C@H]4O)cc3O)c2)[C@H](O)[C@@H](O)[C@@H]1O` [Mulberroside A] the figure was 0.049. Regarding `C=C1C[C@@]23CC[C@H]4[C@@](C)(CCC[C@@]4(C)C(=O)O[C@@H]4O[C@H](CO)[C@@H](O)[C@H](O)[C@H]4O)[C@@H]2CC[C@]1(O[C@@H]1O[C@H](CO)[C@@H](O)[C@H](O)[C@H]1O)C3` [Rubusoside], the “NHEJ repair efficiency (log10)” value worked out at 0.0726. Turning to `C/C=C/c1cc(OC)c2c(c1)[C@H](C)[C@@H](c1ccc3c(c1)OCO3)O2` [Licarin B], the “NHEJ repair efficiency (log10)” value is 0.0776. For `Cn1c(=O)c2nc[nH]c2n(C)c1=O` [Theophylline], the “NHEJ repair efficiency (log10)” value was 0.0481. Consider `CC(C)[C@@H](C)/C=C/[C@@H](C)[C@H]1CC[C@H]2C3=CC=C4C[C@@H](O)CC[C@]4(C)[C@H]3CC[C@]12C` [Ergosterol], for which the “NHEJ repair efficiency (log10)” value was 0.00511.

As to `O=C(O)C(O)c1ccccc1` (stereo not given) [Mandelic Acid], the “NHEJ repair efficiency (log10)” value is 0.0554. Consider `CC1(C)OC(=O)C=C[C@]2(C)[C@H]3CC[C@@]4(C)[C@H](c5ccoc5)OC(=O)[C@H]5O[C@]54[C@]3(C)C(=O)C[C@@H]12` [Obacunone], for which the “NHEJ repair efficiency (log10)” value is -0.0357. For `O=C(O)CC(O)C(=O)O` (stereo not given) [Malic Acid], the “NHEJ repair efficiency (log10)” value is -0.069. In the case of `OC[C@H]1O[C@@H](Oc2c(O)cc(O)cc2/C=C/c2ccc(O)cc2)[C@H](O)[C@@H](O)[C@@H]1O` [2,3,5,4'-Tetrahydroxy Stilbene 2-Ο-Β-D-Glucoside], the “NHEJ repair efficiency (log10)” value was 0.157. For `CC(C)=CCC[C@](C)(O[C@@H]1O[C@H](CO[C@@H]2O[C@@H](CO)[C@H](O)[C@H]2O)[C@@H](O)[C@H](O)[C@H]1O)[C@H]1CC[C@]2(C)[C@@H]1[C@H](O)C[C@@H]1[C@@]3(C)CC[C@H](O[C@@H]4O[C@H](CO)[C@@H](O)[C@H](O)[C@H]4O[C@@H]4O[C@H](CO)[C@@H](O)[C@H](O)[C@H]4O)C(C)(C)[C@@H]3CC[C@]12C` [Ginsenoside Rc] the value was 0.0541; for `COc1c2c(cc3c1-c1c(cc4c(c1OC)OCO4)C[C@H](C)[C@H](C)C3)OCO2` [Schisandrin C], -0.137. Consider `O=c1c(-c2ccc(O)c(O)c2)coc2c([C@@H]3O[C@H](CO)[C@@H](O)[C@H](O)[C@H]3O)c(O)ccc12` [3-Hydroxy Puerarin], for which the “NHEJ repair efficiency (log10)” value was -0.187.

With `COc1c(O)cc2oc(-c3ccccc3)cc(=O)c2c1O` [Oroxylin A], the “NHEJ repair efficiency (log10)” value turned out to be 0.0844.
